HIF-2a block: blocks HIF-2a reporter activity; 786-0 RCC cells HIF-2a reporter, luciferase luminescence, overnight; inhibition, % at 18.8 µM; actives 0.72% (n = 360,000); AID 624352;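 active = inhibition of the luminescence signal of 40% or more relative to plate controls, in a single-dose primary screen at 18.75 µM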
Peg3 prom inh: inhibitors of Peg3 promoter. HeLa PEG-Prom luciferase reporter, luminescence, overnight. inhibition, % at 20 µM. actives 1.7% (n = 360,000). AID 588405;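 active = inhibition of at least 50% at 20 µM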
KKLEB tox: reduces viability of KKLEB cystic fibrosis airway cells | KKLEB CF airway cells viability, ATPlite luminescence, overnight; active compounds read low; cells stimulated with P. aeruginosa culture filtrate | activity change (cytotoxicity), % at 5 µM | actives 0.36% (n = 360,000) | AID 602141;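 active = corrected activity change at or below -50% at 5 µM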
CF NFkB inh: inhibitors of cystic fibrosis induced NF-kB | KKLEB NF-kB-GFP reporter, PAF-induced, GFP fluorescence overnight | inhibition, % at 5 µM | actives 0.86% (n = 360,000) | AID 588850;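 active = at least 50% inhibition at 5 µM, scaled per plate between neutral and stimulator controls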;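 note: PAF is a Pseudomonas aeruginosa culture filtrate used as stimulus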
Shn3 3UTR inh: inhibitors of Schnurri-3 3'UTR reporter in osteoblasts; inhibition, % at 12.5 µM; Clone20 osteoblast Shn3 3'UTR firefly luciferase, 24 h; actives 0.52% (n = 360,000);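 active = mean inhibition of at least 75% with every replicate also reaching 75%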
Hits are given with their value; 0 = inactive. An excerpt weighted towards active compounds, which were near 2.6% of everything screened.

SMILES	HIF-2a block	Peg3 prom inh	KKLEB tox	CF NFkB inh	Shn3 3UTR inh
COC(=O)C1=C(C)N(Cc2ccccc2)C(=NCc2cc(OC)c(OC)c(OC)c2)N[C@H]1c1ccc(Br)cc1	0	106	0	0	0
Cc1ccccc1Cn1cc(NC(=O)c2cc(-c3ccco3)on2)cn1	0	0	0	0	0
O=C1/C(=C\c2cccc([N+](=O)[O-])c2O)SC(=S)N1Cc1ccccc1	0	56	0	0	0
COc1ccc(-n2c(C)c([N+](=O)[O-])c3ccc(O)c(CN4CCCCC4)c32)cc1	0	0	0	73	0
CCOC(=O)C1CCN(c2c(NCc3ccc(C(=O)N(C)Cc4ccccc4)cc3)c(=O)c2=O)CC1	0	0	0	0	0
NC(=O)c1ccsc1NC(=O)CSc1nnc(Nc2ccccc2)s1	0	0	0	0	0
Cc1ccnc(N/C=C(/NC(=O)c2ccccc2)C(=O)NN)n1	0	0	0	0	0
Cc1cc(C)c(OCCCCCn2ccnc2)c(C)c1	0	0	0	0	0
Fc1ccc2[nH]c3c(c2c1)CN(C(=S)NCc1ccccc1)CC3	0	0	0	0	0
Cc1cc(C)c2nc(NC(=O)c3ccc([N+](=O)[O-])o3)sc2c1	0	0	0	0	0
Cn1cc([C@@H]2C[C@H]3CN(Cc4cccc(Cl)c4)C(=O)[C@]34CCCN24)c2ccccc21	0	0	0	0	0
FC(F)(F)c1cc(CCN2CCNC[C@@H]2CC2CCCCC2)cc(C(F)(F)F)c1	0	96	0	0	0
COc1ccc(-c2cnc(N)nc2-c2ccc(OCc3ccccc3)cc2O)cc1	0	0	0	0	0
COC(=O)c1c(N2C(=O)[C@H]3[C@@H](C2=O)[C@]2(C(=O)Nc4c(C)cccc42)N2CCC[C@@H]32)sc(C)c1C	0	55.6	0	0	0
COc1ccc(CNC(=O)C2Cc3c(-c4ccccc4Oc4ccccc4)ccnc3O2)cc1OC (stereo not drawn)	0	0	0	0	0
CS(=O)(=O)N1N=C(c2cccs2)CC1c1ccccc1O (stereo not drawn)	0	0	0	0	0
O=C(c1ccc(NS(=O)(=O)/C=C/c2ccccc2)cc1)N1CCCCC1	0	0	-69.3	56.0	0
CN(Cc1ccccc1F)C(=O)c1ccc2c(=O)n3c(nc2c1)CCC3	0	0	0	0	0
Cc1oc(-c2ccc(Cl)cc2)nc1CN1CCC(C(=O)N2CCc3ccccc3C2)CC1	0	79	0	0	0
O=C1NC(Cc2ccc(O)cc2)c2nc3cc(Cl)ccc3c(=O)n2-c2cc3ccccc3cc21 (stereo not drawn)	0	57.2	0	0	0
C#CCOc1ccc(C2C3=C(COC3=O)Nc3cc4c(cc32)OCO4)cc1OC (stereo not drawn)	0	0	0	0	0
CCc1ccc(OCC(=O)NNC(=O)Cc2c(F)cccc2Cl)cc1	0	0	0	0	0
Cc1ccc(C)c(NC(=O)/C(C#N)=C/c2cn(CC(=O)NCc3ccco3)c3ccccc23)c1	0	51.1	0	0	0
Cc1onc(-c2ccccc2Cl)c1C(=O)Nc1ccccc1N1CCOCC1	0	0	0	0	0
Nc1cccc(-c2c[nH]c3ncc(-c4cccnc4)cc23)c1	0	0	0	80	0
SMILES	HIF-2a block	Peg3 prom inh	KKLEB tox	CF NFkB inh	Shn3 3UTR inh
Cc1cc(C)nc(Nc2nc(C(N)Cc3ccc(Cl)cc3)cs2)n1 (stereo not drawn)	0	92	0	0	0
c1cc(-c2cc3cc(N4CCOCC4)ccc3o2)cs1	0	0	-70	0	0
CCOc1cc(C(C(=O)NCC2CCCO2)N(C(=O)Cn2nnc3ccccc32)c2ccccc2C(C)=O)ccc1O (stereo not drawn)	0	0	0	0	0
CCCc1cnc(Nc2nc(C(N)Cc3ccc(C(F)(F)F)cc3)cs2)nc1 (stereo not drawn)	0	96	0	0	0
COc1ccc(C(Nc2cc(C)ccn2)c2ccc3ccc(C)nc3c2O)cc1 (stereo not drawn)	0	0	0	0	0
CCc1nc2ccc(C(=O)Nc3cc(-c4ccccc4)ccc3OC)cn2c1N(CC)Cc1cccc(Br)c1	0	0	0	0	0
CCC(C)Sc1cccc(-c2nc3ccccn3c2NCc2ccccc2)c1 (stereo not drawn)	0	73.3	0	0	0
O=S(=O)(Nc1cccc2ccccc12)c1cccc2nonc12	0	0	0	0	0
CCCCC[C@@H]1[C@@H]2C(=C(OCC)C[C@@H]3C(=O)N(c4ccccc4)C(=O)[C@H]23)[C@H](c2ccccc2)N1S(=O)(=O)c1ccc(C)cc1	0	0	0	0	0
O=C1OCC2=C1C(c1ccc(F)cc1)c1cc3c(cc1N2)OCCO3 (stereo not drawn)	0	0	0	63	0

High-throughput results (PubChem BioAssay)
